Source: PubChem
This excerpt belongs to a sample that is enriched for hits.
Dicer processing: inhibitors of human Dicer processing of pre-microRNA; Q9UPY3; cat-ELCCA pre-miR-21 Dicer processing, chemiluminescence; hits give high values; z-score at 25 µM; 6% of 47,000 active; AID 1347074; in the data active = z-score above about 3, passing the limit was not always enough;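 note: plate controls were vehicle for no effect and no enzyme for full effect; higher signal means more uncleaved substrate so more Dicer inhibition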
Numbers without * were called inactive.

SMILES	Dicer processing
c1ccc(-c2nnc3c4cnn(-c5ccccc5)c4ncn23)cc1	3.1*
COc1cc2[nH]c(Sc3ccc(Cl)cc3)c([N+](=O)[O-])c2cc1OC	-1.1
Cc1ccc(N2C(=O)C3C4c5ccccc5C(C(=O)O)(c5ccccc54)C3C2=O)cc1 (stereo not drawn)	1.6
O=[N+]([O-])c1c(Nc2ccc(Cl)cc2)ncnc1Nc1ccc(Cl)cc1	3.5*
CC12c3ccccc3C(C)(c3ccccc31)C1C(=O)N(c3ccc(C(=O)O)cc3)C(=O)C12 (stereo not drawn)	0.98
Cc1ccc(S(=O)(=O)Nc2cc(Cl)c3oc4c(c3c2)C(=O)CCC4)c(C)c1	3.1*
Cn1c(-c2ccccc2)cnc1NCc1ccccc1O	1.9
S=c1[nH]c(=S)c2cnc(N3CCN(c4ccccc4)CC3)nc2[nH]1	0.45
O=S(=O)(Nc1nc(-c2ccc(Cl)cc2Cl)cs1)c1ccc(Cl)cc1	10
O=C1NNC(c2ccccc2)C1c1ccccc1 (stereo not drawn)	3.5*
CCOC(=O)COc1ccc2c(-c3ccccc3)cc(=O)oc2c1	1.1
CC1CCCC(C)N1c1nn(C)c(=O)[nH]1 (stereo not drawn)	-1.5
Cc1cc(Br)cc(C2NC(=O)c3c(sc4c3CCN(C)C4)N2)c1O (stereo not drawn)	0.83
O=C1/C(=C/c2cccs2)COC/C1=C\c1cccs1	4.2*
Cc1cc(F)ccc1S(=O)(=O)Nc1ccc2oc(C)c(C(=O)OC(C)C)c2c1	-0.11
Cc1nn(-c2ccccc2)c(NC(=O)C(Cl)(Cl)Cl)c1Br	-1.8
Clc1ccc(-c2nnc3ccc4ccccc4n23)cc1	-2.8
COC(=O)C1=C(C)NC2=C(C(=O)CCC2)C1c1cc(Br)c(C)s1 (stereo not drawn)	-0.36
O=C(CSc1nccc(-c2cccs2)n1)N1CCc2c([nH]c3ccccc23)C1C(F)(F)F (stereo not drawn)	3.3*
Cc1cc(Cl)cc2c1C(=O)/C(=C\c1cccnc1)S2	-0.04
Nc1nc(-c2ccccc2O)cs1	4.5*
CN(C)/C=C(\C#N)S(=O)(=O)c1ccsc1	-0.62
CCOC(=O)NC(=S)NCCc1c[nH]c2ccccc12	1
COc1ccc(C(Nc2cccc(C)n2)c2ccc3cccnc3c2O)cc1 (stereo not drawn)	9.1*
COc1ccc(C2Oc3c(OC)cccc3C3CC(c4ccccc4O)=NN32)cc1 (stereo not drawn)	1.4
SMILES	Dicer processing
CCC(=O)Oc1ccc2nc(-c3ccc(C)c(C)c3)oc(=O)c2c1	-2.7
O=c1oc2ccc(NS(=O)(=O)c3ccc(F)cc3)cc2s1	4.9*
COc1ccc(/C=C/c2nc(NCCCN(C)C)c3ccccc3n2)cc1	-0.14
O=C(Cn1nnc2sc3c(c2c1=O)CCCC3)N1CCOCC1	-0.43
Nc1cc(=O)n(Cc2ccccc2)c(=O)n1-c1cccc(F)c1	-0.42
O=c1oc2c(Cl)cc(NS(=O)(=O)c3ccc(F)cc3)cc2s1	9.7*
CCOC(=O)CSc1n[nH]c(N)n1	-1.4
CC(=O)Nc1cc2cc(NC(=O)c3ccccc3C(F)(F)F)ccc2oc1=O	-0.67
Cc1ccc(C(=O)O)c2c1N[C@H](c1cccc(Cl)c1)C1CC=CC21 (stereo partly drawn)	-1.7
OC(CNCc1ccco1)COc1ccccc1 (stereo not drawn)	2.8
Cn1nc(-c2ccc(Cl)cc2)cc1NS(=O)(=O)c1ccc(F)cc1	0.12
COc1cccc(C(C[N+](=O)[O-])Sc2ccccc2N)c1O (stereo not drawn)	-3.1
C=CCn1c(NCc2ccc(N(CC)CC)cc2)nc2ccccc21	2.3
COc1ccc(CN2COc3ccc(F)cc3C2)cc1	0.47
CSc1nc(-c2ccco2)nn1C(=O)c1ccccc1	3.4*
O=c1c(O)c(-c2ccc(O)c(O)c2)oc2cc(O)cc(O)c12	0.32
Cc1cccc(C)c1NC(=O)n1nccc1-c1c(-c2ccccc2)noc1C	0.3
CCSc1nnc2c(n1)OC(c1ccc(N(C)C)cc1)Nc1ccccc1-2 (stereo not drawn)	1.4
CC(=O)CSc1nnc2sc3ccccc3n12	-0.21
O=C(Nc1ccc(Cl)cc1)Nc1csc([N+](=O)[O-])c1	-0.84
COC(=O)COc1ccc2c(=O)c(Oc3ccccc3Cl)c(C(F)(F)F)oc2c1	-1.1
NC(=O)N/C(CSCc1c(F)cccc1Cl)=N/O	-0.44
O=C(O)CN1C(=O)c2ccc(C(=O)O)cc2C1=O	0.25
Cc1ccc(S(=O)(=O)NC(=O)Nc2c(-c3ccc(F)cc3)c(C(F)(F)F)nn2C)cc1	0.48
COc1ccc(NC(=O)OC(C)C)cc1	3.5*
